MPTP inh: inhibitors of mitochondrial permeability transition pore; isolated mouse mitochondria, Ca2+ swelling absorbance, 30 min; inhibition, % at 10 µM; actives 1.4% (n = 360,000); AID 602449;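 active = inhibition of 50% or more, scaled per plate between neutral and stimulator controls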;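 also: 0% = DMSO wells given calcium and 100% = 1 mM EGTA wells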
GRIN3A LBD mod: modulates the human NR3A ligand-binding domain | Tm shift relative to glycine control, % at 25 µM | actives 2.5% (n = 340,000) | NR3A LBD differential scanning fluorimetry, Tm shift; 0% = protein alone, 100% = glycine-bound protein;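 active = melting temperature shift of at least 10% of the positive control shift, at one fixed dose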
SKKanGAS inh: inhibitors of SKKanGAS S. pyogenes growth in kanamycin (SK-promoter or general growth effect); BacTiter-Glo, 6 h; inhibition, % at 7.5 µM; actives 1.3% (n = 300,000); AID 1662;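 active = mean replicate score, as percent of positive control median, at least 50; inconclusive = mean below 50 but one replicate at or above 50; inactive = mean and every replicate below 50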;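 also: strain carries kanamycin resistance gene driven by streptokinase promoter and grows in 40 µg/ml kanamycin; loss of luminescence reflects streptokinase promoter inhibition or plain growth inhibition; 0% = median of DMSO wells and 100% = positive control at its reference dose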
CSC inhib: blocks cancer stem cells; inhibition, % at 7.5 µM; actives 1.1% (n = 300,000); cancer stem cell-like cells viability, luminescence; AID 2717; in the data active = inhibition above about 75%; inconclusive = no clear call, values can overlap the other calls; tested in HMLE shEcad cells
Mdm2-MdmX inh: inhibitors of human Mdm2/MdmX interaction | O15151+Q00987 | SaOS-2 split-luciferase Mdm2/MdmX complementation, luminescence | inhibition, % at 8 µM | actives 3% (n = 330,000) | AID 485346;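 active = inhibition of at least 50% at 8 µM in the primary screen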
Target sequence (O15151 whole entry, looked up): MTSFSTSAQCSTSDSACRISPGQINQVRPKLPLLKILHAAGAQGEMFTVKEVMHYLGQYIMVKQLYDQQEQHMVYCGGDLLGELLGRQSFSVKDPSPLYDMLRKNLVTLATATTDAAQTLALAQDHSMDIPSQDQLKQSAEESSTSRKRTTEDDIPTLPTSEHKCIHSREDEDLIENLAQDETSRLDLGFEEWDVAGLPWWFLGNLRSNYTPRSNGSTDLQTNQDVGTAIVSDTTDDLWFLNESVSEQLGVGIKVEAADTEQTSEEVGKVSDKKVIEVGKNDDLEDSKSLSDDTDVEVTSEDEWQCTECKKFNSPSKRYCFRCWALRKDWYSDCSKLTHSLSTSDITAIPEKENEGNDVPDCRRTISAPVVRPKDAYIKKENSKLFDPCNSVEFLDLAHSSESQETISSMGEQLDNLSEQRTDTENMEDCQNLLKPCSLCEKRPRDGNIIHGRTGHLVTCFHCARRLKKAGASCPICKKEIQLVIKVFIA
Target sequence (Q00987 whole entry, looked up): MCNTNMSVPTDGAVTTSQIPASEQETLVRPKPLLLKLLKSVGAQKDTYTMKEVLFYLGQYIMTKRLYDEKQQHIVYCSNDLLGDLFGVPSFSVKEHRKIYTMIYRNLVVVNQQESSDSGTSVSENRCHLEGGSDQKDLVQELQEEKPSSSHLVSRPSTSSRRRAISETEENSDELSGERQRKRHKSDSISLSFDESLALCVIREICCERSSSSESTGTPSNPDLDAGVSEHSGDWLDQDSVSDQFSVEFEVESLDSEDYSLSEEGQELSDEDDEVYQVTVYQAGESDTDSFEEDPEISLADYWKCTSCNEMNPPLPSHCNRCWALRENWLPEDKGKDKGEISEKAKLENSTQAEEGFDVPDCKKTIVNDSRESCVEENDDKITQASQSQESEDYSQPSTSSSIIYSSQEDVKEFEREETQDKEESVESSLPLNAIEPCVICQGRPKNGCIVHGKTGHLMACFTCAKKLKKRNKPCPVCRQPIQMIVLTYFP
Beta apoptosis: beta cell apoptosis inhibition; INS-1E cytokine-induced death, ATP luminescence, 48 h; percent of positive-control rescue, neutral wells zero; protection from apoptosis, % (test concentration not listed); actives 0.8% (n = 300,000); AID 435005;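 active = Every replicate reaches about 75%, or at least half do and their mean reaches it too, limit read from the data; inconclusive = At least half of replicates reach the limit but their mean does not; inactive = Under half of replicates reach the limit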;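 also: 0% = cytokine-treated negative control wells and 100% = positive control rescue; higher means more ATP so stronger rescue from cytokine killing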
Mdm2 MdmX conf: confirmation of human Mdm2/MdmX interaction inhibitors. shares compounds with Mdm2-MdmX inh. Mdm2-MdmX binding, luminescent assay. inhibition, % at 8 µM. actives 55% (n = 10,000). AID 489028; in the data active = inhibition above about 40%
Full FLuc ctr: counter-screen for Mdm2/MdmX inhibitors: full-length luciferase. shares compounds with Mdm2-MdmX inh. SaOS-2 full-length luciferase counterscreen, luminescence. inhibition, % at 8 µM. actives 77% (n = 6,200). AID 504607;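 active = mean inhibition at 8 µM reaching about 37%, which flags the compound as non-specific, limit read from the data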;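 also: p53-null SaOS-2 cells with luciferase driven by a doxycycline-inducible promoter; compound on cells about two nights before reading with doxycycline added after day one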
* hit, by the source's call; ? = inconclusive; . = not tested or not shown. Only some compounds are listed: those with a hit (about 6.9% of all), similar ones and a draw of the others.

SMILES	MPTP inh	GRIN3A LBD mod	SKKanGAS inh	CSC inhib	Mdm2-MdmX inh	Beta apoptosis	Mdm2 MdmX conf	others
COc1cc(NC(=O)c2cccs2)ccc1NC(=O)Cc1ccccc1	1	-4	19	-5	18	1	.
O=C1CC(c2ccccc2Br)c2cc3c(cc2N1)CCC3 (centres undefined)	.	.	-1	67	58*	4	62*	Full FLuc ctr=56*
Cc1cnc(NC(=O)c2cc(S(=O)(=O)N(C)C)ccc2N2CCCC2)s1	0	-7	.	51	53*	-35	32	Full FLuc ctr=50*
CCC(=O)Nc1nonc1-c1nc2ccccc2n1CCC(C)C	1	-4	22	-1	50*	-19	56*	Full FLuc ctr=56*
CCCCNC(=O)C(C)N(CCN(C)C)C(=O)CCCN1C(=O)NC(c2ccc([N+](=O)[O-])cc2)C(C(=O)OCc2ccccc2)=C1C (centres undefined)	-4	-2	.	.	68*	.	23
Nc1ccccc1-c1nc2ccccc2[nH]1	0	-11	2	34	-7	3	.
COCCNC(=S)N1CCC2CC1c1cc(-c3ccc4c(c3)OCO4)ccc12 (centres undefined)	0	.	.	.	.	.	.
Cc1nn2c(N3CCOCC3)cc(C(C)(C)C)nc2c1-c1ccc(Cl)cc1	2	4	9	.	2	.	.
Cc1ccccc1NC(=O)c1cccc(NC(=O)c2c(C(=O)O)cccc2[N+](=O)[O-])c1	2	0	-6	-6	21	-6	.
CCc1ccc(CC2S/C(=C(\C#N)C(C)=O)NC2=O)cc1 (centres undefined)	19	-6	13	52	61*	.	74*	Full FLuc ctr=70*
COc1cc(OC)c2c(-c3ccccc3)cc(=O)oc2c1C(CCN1CCCC(C)C1)c1ccc(N(C)C)cc1 (centres undefined)	2	-2	18	30	77*	16	18
O=C(Cc1n[nH]c(=O)c2ccccc12)OCC(=O)c1ccc(F)cc1	1	3	1	-9	19	-2	.
CCC(=O)Nc1cc(-c2cc3ccccc3oc2=O)ccc1OC	0	-4	-1	3	-14	5	.
CCNc1c(NS(=O)(=O)c2ccc([N+](=O)[O-])cc2)c(=O)oc2ccccc12	0	1	2	4	16	-5	.
CCOC(=O)C(CC)/C(C)=N\NC(=O)c1ccccc1O (centres undefined)	-8	-2	-3	41	68*	33	50*	Full FLuc ctr=77*
O=C(Oc1c(-c2ccccc2)c(=O)n2c3c(cccc13)CC2)c1ccco1	2	-3	19	-2	54*	-4	12
CC1(O)C(=O)C=C2C=C(c3ccc(C#N)cc3)OC=C2C1=O (centres undefined)	.	.	6	-6	-11	-1	.
CCOc1ccc(CCNC(=O)COc2cccc(-n3cnnn3)c2)cc1OCC	-1	3	15	-9	21	-6	.
Cn1c(=O)c2c(nc(NCC3CCCC(CN)C3)n2Cc2ccc(Cl)cc2Cl)n(C)c1=O (centres undefined)	0	2	-1	47	58*	27	42*	Full FLuc ctr=65*
COc1ccc(OC)c(/C=C2\SC(N3CCCCC3)=NC2=O)c1	0	-2	-2	-9	6	-11	.
Cc1[nH]c2ccccc2c1/C=N/NC(=O)c1cc(-c2ccncc2)nc2ccccc12	0	7	6	-3	59*	11	69*	Full FLuc ctr=52*
CCCn1ccnc1SC(C)C(=O)Nc1c(C)n(C)n(-c2ccccc2)c1=O (centres undefined)	0	-1	.	-7	-15	-5	.
O=C(Nc1ccc2c(c1)OCO2)N1CCN(S(=O)(=O)c2ccc(Cl)cc2)CC1	-1	-2	2	-1	13	-2	.
CCN1C(=O)C2(Nc3ccccc3-c3nc4ccccc4n32)c2cc(OC)ccc21 (centres undefined)	1	-1	0	0	66*	-2	96*	Full FLuc ctr=24
Cc1cc(OCC(=O)Nc2ccc(CN3CCOCC3)cc2)ccc1Cl	0	-5	3	14	12	-3	.
Cc1ccc(S(=O)(=O)N/N=C/c2cccc([N+](=O)[O-])c2)cc1	0	1	-6	-5	17	.	.
O=C1NC2(CCCCC2)C(=O)N1CC(=O)N(Cc1ccccc1)c1ccccc1	0	1	9	-23	-1	-8	.
FC(F)(F)c1cc(-c2ccccc2)nc(-n2cncn2)n1	-1	0	-2	1	24	2	.

Screens deposited in PubChem by several laboratories.
